# Measured values published in PubChem BioAssay AID485288 (Southern Research Specialized Biocontainment Screening …, 2010).
# Potency and affinity values are given separately. Values without a mark were called inactive. No rule for the calls is given here.
# Molecular target: Large T antigen (Simian virus 40) (UniProt P03070)
# Assay: SV40 large T antigen ATPase inhibitors, SAR follow-up, biochemical, ADP-Hunter detection, purified TAg, synthesized compounds, set 3 (AID 485288)
# Settings: ADP-Hunter fluorescence; series mostly up to 100 µM; inhibition: at the top concentration
# Chain of Large T antigen (Simian virus 40) (P03070 whole entry, looked up): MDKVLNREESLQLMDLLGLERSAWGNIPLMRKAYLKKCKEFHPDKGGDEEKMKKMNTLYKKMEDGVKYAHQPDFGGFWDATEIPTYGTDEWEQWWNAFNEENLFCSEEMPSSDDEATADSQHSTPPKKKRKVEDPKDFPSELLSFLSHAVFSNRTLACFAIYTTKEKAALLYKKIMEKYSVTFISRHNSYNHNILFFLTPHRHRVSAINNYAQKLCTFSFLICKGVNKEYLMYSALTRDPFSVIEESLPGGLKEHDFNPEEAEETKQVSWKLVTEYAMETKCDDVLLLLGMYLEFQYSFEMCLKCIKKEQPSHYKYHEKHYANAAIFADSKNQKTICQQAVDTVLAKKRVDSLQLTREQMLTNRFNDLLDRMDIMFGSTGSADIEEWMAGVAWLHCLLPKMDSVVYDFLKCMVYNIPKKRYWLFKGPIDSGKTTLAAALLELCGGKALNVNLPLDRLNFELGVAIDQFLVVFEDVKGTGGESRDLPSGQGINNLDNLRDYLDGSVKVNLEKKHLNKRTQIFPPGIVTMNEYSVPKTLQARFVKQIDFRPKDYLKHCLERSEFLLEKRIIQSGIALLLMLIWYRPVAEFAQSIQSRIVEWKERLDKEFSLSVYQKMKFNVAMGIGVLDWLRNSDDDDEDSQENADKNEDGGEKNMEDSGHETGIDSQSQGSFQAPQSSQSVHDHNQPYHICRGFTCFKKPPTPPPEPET
row,SMILES,inhibition
1,Cc1ccccc1-n1nnnc1C(C)(C)N1CCCC1,-23.9%
2,FC(F)(c1nnnn1-c1ccccc1)c1nnc2ccccn12,15.4%
3,CC(C)(c1nnnn1-c1ccc(Cl)cc1)N1CCN(C(=O)c2ccco2)CC1,24.2%
4,Oc1ccc(Cl)cc1Cc1cc(Cl)ccc1O,41%
5,CC(C)(c1ccc(O)cc1)c1ccc(Cl)cc1,49.8%
6,Oc1ccccc1Cc1ccccc1O,-4.68%
7,CC(=O)c1cc(C(C)(C)c2ccc(O)cc2)cc(C(C)=O)c1O,-21.9%
8,Cc1ccc(-n2nnnc2C(C)(C)N2CCCCC2)cc1,32%
9,CC(C)(c1nnnn1-c1ccccc1)N1CCOCC1,-20.2%
